This is an account of results in PubChem BioAssay (Tox21).

Molecules are shown by their SMILES. Values joined by “and” are separate entries in the source; they are usually repeats but may differ in a detail not shown here. Equal values may be shown once. Records with an inconclusive call do not appear. Entries that show only a call come without a potency. A number with no mark means an inactive call. Active and inactive are the calls of the source. Calls follow the shape of the dose curve; as a rule, active = well fitted cell-killing curve with a large enough effect in the repeat runs; inconclusive = weak or mixed curves, or effect the other way; inactive = no such curve, though single readings can be large or run the other way.
Potency is read from the fitted curve at half-maximal effect.

The experiment in a line: qHTS assay to identify small molecule agonists of the RXR signaling pathway - cell viability counter screen (AID 1159529). Also: nearly all actives have a fitted effect of over 50% in size. Particulars: RXR-alpha-bla HEK293T viability, CellTiter-Glo, 16 h; series mostly up to 76.8 µM. An excerpt: National Center for Advancing Translational Sciences [NCATS]
NIH Chemical Genomics Center [NCGC]
U.S. Environmental Protection Agency [EPA]
National Institutes of Environmental Health Sciences [NIEHS]
National Toxicology Program [NTP]
U.S. Food and Drug Administration [FDA]
The Retinoid X receptor (RXR), a nuclear hormone receptor expressed in liver, spleen, placenta, epidermis, central nervous system. These receptors are able to form homo and heterodimers with other nuclear receptors and due to this heterodimerizing ability, RXR functions as master regulators producing diverse physiological effects. Three subtypes of RXR exist; alpha, beta and gamma. Retinoid X receptor alpha (RXR-alpha) has potential roles in metabolic signaling pathways, skin alopecia, dermal cysts, cardiac development, insulin sensitization etc. Therefore screening environmental chemicals on RXR-alpha signaling can be used for the studies focused on such therapeutic applications. For quantification of RXR-alpha ligands signaling, GeneBLAzer RXR alpha-UAS-bla HEK 293T (Life Technologies, Carlsbad, CA) cells containing a beta-lactamase reporter-gene under control of Retinoid X receptor-alpha response element were used to screen Tox21 10K library. The cytotoxicity of the Tox21 compound library against the RXR-alpha HEK 293T cell line was tested in parallel by measuring cell viability using CellTiter-Glo assay (Promega Corporation, Madison, WI) in the same wells.
Tox21 Assay Protocol Summary:
RXR-alpha HEK 293T cells were dispensed at 2,000 cells/6 uL of assay medium containing 2% charcoal-stripped FBS using a Multidrop Combi (ThermoFisher Scientific, Waltham, MA) dispenser. The assay was performed in black wall/clear-bottom 1536-well plates (Greiner Bio-One North America Inc. Monroe, NC). Tetraoctyl ammonium bromide was used as a positive control in the cytotoxicity screen. After the assay plates were incubated at 37 C and 5% CO2 for 5 hr, 23 nL of compounds dissolved in DMSO, positive control or DMSO only were transferred to the assay plate by a Pintool station (Kalypsys, San Diego, CA). The assay plates were incubated at 37 C and 5% CO2 for 16 hr. One uL of LiveBLAzer B/G FRET substrate (Life Technologies) was added using a Flying Reagent Dispenser (FRD) (Aurora Discovery, San Diego, CA) and the plates were incubated at room temperature for 2 hr. Fluorescence intensity (405 nm excitation, 460/530 nm emission) was measured using an Envision plate reader (PerkinElmer, Shelton, CT). For cytotoxicity, 4 uL/well of CellTiter-Glo reagent was added into the assay plates using an FRD. After 30 min incubation at room temperature, the luminescence intensity was measured using a ViewLux plate reader (PerkinElmer).
For `CC1=Nc2ccccc2C1(C)C`, the Potency result is “inactive”.
As for `COc1cc(C)ccc1O`, the Potency result was “inactive”.
Take `COC(=O)Nc1nc2ccc(C(=O)c3ccccc3)cc2[nH]1`: the Potency result is “inactive”.
Still for that read-out and setting: for `CC(=O)CC(=O)Nc1ccc(S(=O)(=O)O)cc1` the value was “inactive”.
As to `Cc1ccc(O)c(N)c1`, the Potency entry was “inactive”.
Still for that read-out and setting: for `CCCNCCC` the value was “inactive”.
Turning to `O=C(Oc1ccccc1)Oc1ccccc1`, the Potency result was “inactive”.
Still for that read-out and setting: the result for `CC1(C)[C@@H](O)CC[C@]2(C)[C@H]3C(=O)C=C4[C@@H]5C[C@@](C)(C(=O)O)CC[C@]5(C)CC[C@@]4(C)[C@]3(C)CC[C@@H]12` reads “inactive”; that for `NC(=S)NC(N)=S`, “inactive”.
Still for that read-out and setting: for `Nc1ccc(NCCO)c([N+](=O)[O-])c1` the value was “inactive”.
Still for that read-out and setting: the result for `O=C1CCc2ccc(OCCCCN3CCN(c4cccc(Cl)c4Cl)CC3)cc2N1` reads 23.9 µM (active); that for `CC(C)(C)NSc1nc2ccccc2s1`, “inactive”; that for `CC(C)(C)C1CCC(=O)CC1`, “inactive”.
Turning to `C=C(CC)C(=O)c1ccc(OCC(=O)O)c(Cl)c1Cl`, the Potency entry is “inactive”.
Same read-out and setting: for `Cc1cc(=O)oc2cc(O)cc(O)c12` the value was “inactive”; for `O=C(O)[C@H](O)[C@@H](O)[C@H](O[C@@H]1O[C@H](CO)[C@H](O)[C@H](O)[C@H]1O)[C@H](O)CO`, “inactive”.
Still for that read-out and setting: for `Cc1ccc(O)c(O)c1` the value was “inactive”.
Turning to `O=C(O)CN(CCN(CC(=O)O)CC(=O)O)CC(=O)O`, the activity change, negative = cytotoxicity was -6.94% [at 2.72 µM].
In the case of `CCCCOC(=O)CO`, the Potency result is “inactive”.
On the same count and under the same terms, the result for `COC(=O)c1ccccc1OC` reads “inactive”; that for `Cc1nc(-c2ccc(Cl)cc2)oc1COC(C)(C)C(=O)O`, “inactive”; that for `CCCCCCCCCCCC(=O)OCC(C)OC(=O)CCCCC(=O)O` (stereo not given), “inactive”.
The same measure, in the same setting: the result for `CCCCC(CC)COC(=O)CCCCC(=O)OCc1ccccc1` (stereo not given) reads “inactive”; that for `CN(C)C(=O)COC(=O)Cc1ccc(OC(=O)c2ccc(N=C(N)N)cc2)cc1`, “inactive”; that for `Cc1cccc(C)c1NC(=O)c1ccc(N)cc1`, “inactive”.
The same measure, in the same setting: for `Cc1ccc(C(C)C)cc2c(C)ccc1-2` the value was “inactive”; for `C#CC1(O)CC[C@H]2[C@@H]3CCC4=CCCC[C@@H]4[C@H]3CC[C@@]21C` (stereo not given in full), 24.5 µM (active) and 21.3 µM (active).
Regarding `Clc1sc(Cl)c(Cl)c1Cl`, the Potency result was “inactive”.
Still for that read-out and setting: for `C#Cc1ccc(-c2ccccc2F)cc1` the value was “inactive”.
`O=c1oc2cc(O)ccc2c2oc3cc(O)ccc3c12`: the Potency entry is “inactive”.
Same read-out and setting: for `CCCCCCOC(=O)C(C)CC` (stereo not given) the value was “inactive”.
With `C[C@@H](O)[C@H](N)C(=O)O`, the activity change, negative = cytotoxicity was 1.63% [at 15.8 µM].
On the same count and under the same terms, for `CC(C)Cn1cnc2c(N)nc3ccccc3c21` the value was 1.15% [at 15.8 µM].
Turning to `CN(C)c1ccc(C(=C2C=CC(=[N+](C)C)C=C2)c2ccc(N(C)C)cc2)cc1`, the Potency is 13.7 µM (active) and 19.5 µM (active) and 19 µM (active).
Same read-out and setting: for `CCCC(=O)OC(C)(C)Cc1ccccc1` the value was “inactive”.
On the same count and under the same terms, the result for `Nc1ccc(C(=O)O)c(O)c1` reads “inactive”; that for `C=Cc1ccccc1C=C`, “inactive”.
As for `CCC(CC)(CC(=O)Nc1cccc(/C=C/c2nc(C3CCC3)cs2)c1)C(=O)O`, the Potency entry was “inactive”.
For `COc1ccc(NC(=O)CC(C)=O)cc1`, the Potency result is “inactive”.
The same measure, in the same setting: the result for `COC(C)=O` reads “inactive”.
